Where “and” joins values, the source holds several entries; their conditions need not be identical. Equal entries are not always repeated. This is part of a sample that, as a whole, favours compounds with a hit. Of some 83,000 tested, about 20% had one in any assay.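 Plates (96-well) were seeded with cells, treated with compound at one concentration, and incubated for 48 hours before percent growth was determined.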 More than one record can exist for a structure, and the calls need not agree. Calls of active or inactive are those of the source.

One experiment has as its system LOX IMVI melanoma. The experiment in a line: NCI-60 one-dose screen, 48 h (100 = growth as untreated, 0 = no growth, -100 = all killed). As to conditions: 10 µM. The protocol:
Growth inhibition of the LOX IMVI human tumor cell line is measured as a screen for anti-cancer activity. Cells are grown in 96 well plates and exposed to the test compound for 48 hours. Compounds are tested at a single concentration, which is 10^-5 M for most compounds. The reported endpoint is percent growth (GI% or GIPRCNT), where numbers from 0 - 100% represent growth inhibition, and numbers from -100% - 0 represent cell death. For example, a value of 40 represents 60% growth inhibition. A value of 0 means no net growth occurred over the course of the experiment. A value of -40 indicates 40% of cells at the beginning of the experiment died by the end of the experiment. A value of -100 means all cells are dead at the end of the experiment.
NCI-60 Human Tumor Cell Lines Screen was performed using the standard one-dose NCI protocol, which is described in more detail at https://dtp.cancer.gov/discovery_development/nci-60/default.htm.
Compounds with GIPRCNT values below 10 were considered active. Activity score was based on GIPRCNT using the following formula: […]
Score is 0 for GIPRCNT values of 100 or above, 50 for GIPRCNT values of 0, and 100 for GIPRCNT values of -100.
As to `CC1(C)OB(c2ccc(Cn3cc(F)c(=O)[nH]c3=O)cc2)OC1(C)C`, the growth was 98.2% (inactive).
As to `CC(C)(C)c1cc(NC(=O)Cc2ccc(-c3cnc4cc(-c5cnn(CCN6CCOCC6)c5)ccc4n3)cc2)no1`, the growth was 17.7% (inactive).
Same read-out and setting: to `COc1ccc(Cl)cc1C(=O)NCCc1ccc(S(=O)(=O)NC(=O)NC2CCCCC2)cc1` belongs 102% (inactive) and 95.9% (inactive).

The same experiment, now with this note: 10 µM unless noted.
As for `Oc1nc(NCCc2ccccc2)sc1/C=C1\C=Nc2ncccc21`, the growth was 8.25% (active) and 16.3% (inactive).
Still for that read-out and setting: next, `Cc1cc(-c2ccc(NS(=O)(=O)c3ccccc3)c(C)c2)ccc1NS(=O)(=O)c1ccccc1`: 84% (inactive) and 75% (inactive); `N=C1N=C(N)CS1`: 107% (inactive).
In the case of `CCN(CC)CCCC(CNc1ccnc2cc(Cl)ccc12)c1ccc(Cl)cc1` (stereo not given), the growth was -85.5% (active) and -13% (active).
The same measure, in the same setting: to `CCc1c(CC(=O)O)c2cc(C)ccc2n1Cc1ccc(Cl)cc1` belongs 103% (inactive) and 101% (inactive).
The same measure, in the same setting: to `COc1cc(/C=N/Nc2nc3c([nH]2)c(=O)n(C)c(=O)n3C)ccc1O` belongs 98.2% (inactive) and 116% (inactive); to `NC(=O)C1CC2C=CC1C2` (stereo not given), 90.1% (inactive) and 94.2% (inactive); to `Fc1ccccc1Nc1n[nH]c(=S)s1`, 128% (inactive).
Still for that read-out and setting: to `COc1cc(NS(C)(=O)=O)ccc1Nc1c2ccccc2nc2c(C)cccc12` belongs -49.9% (active) and -3.55% (active); to `CC1=NN(c2ccccc2)C(=O)C1C(=O)c1ccccc1` (stereo not given), 96.9% (inactive); to `Cc1ccc(S(=O)(=O)Nc2ccc3cc([N+](=O)[O-])ccc3c2[N+](=O)[O-])cc1`, 82% (inactive) and 97.3% (inactive).
On to `O=C(c1ccc(Cl)cc1)C(NCCO)c1ccc(Cl)cc1` (stereo not given), for which the growth was 94.8% (inactive) and 96.1% (inactive).
For `CCN(CC)CCC(CNc1c2ccc([N+](=O)[O-])cc2nc2cc(OC)c(OC)cc12)c1ccccc1` (stereo not given), the growth is -62.2% (active) and -100% (active).
Same read-out and setting: next, `CC(=O)Oc1cc(C(=O)O)cc(OC(C)=O)c1OC(C)=O`: 96.3% (inactive) and 96% (inactive).
On the same count and under the same terms, next, `COc1ccc(CCN(C)CCCC(C#N)(c2ccc(OC)c(OC)c2)C(C)C)cc1OC` (stereo not given): 92.3% (inactive) and 95.4% (inactive) and 92.7% (inactive); `CCN(CC)CCC(CNc1ccnc2cc(Cl)ccc12)c1ccc(OC)cc1` (stereo not given): 40.2% (inactive) and 32.1% (inactive); `COc1ccc(S(=O)(=O)N2CCOCC2)cc1NC(=O)c1[nH]c(C)c2c1CCCCC2=O`: 98.6% (inactive) and 23.5% (inactive).
Same read-out and setting: to `O=[N+]([O-])c1ccc(-n2[nH]nnc2=S)cc1` belongs 94.4% (inactive); to `C1CCCCNCCC1`, 111% (inactive).
With `O=[N+]([O-])c1ccccc1/C=N\Nc1ccccc1`, the growth was 71.7% (inactive) and 53.4% (inactive).
On the same count and under the same terms, to `Oc1c(CN2CCCCC2)ccc2cccnc12` belongs 27.3% (inactive) and 44.1% (inactive).
Same read-out and setting: to `CC(=O)C(/C=N/C(N)=O)=C(/C)O` belongs 92.9% (inactive).
On the same count and under the same terms, next, `Cc1ccc(-c2noc(CC(=O)c3ccc([N+](=O)[O-])cc3)n2)cc1`: 89.5% (inactive); `S=C1SCN(Cc2ccccc2)CN1Cc1ccccc1`: 69.3% (inactive); `NC(=S)NN=C1CCC(C2CCCCC2)CC1` (stereo not given): 99.8% (inactive).
`CC(=O)NC(Cc1ccccc1)C(=O)Oc1ccc2ccccc2c1` (stereo not given): the growth was 84.9% (inactive) and 87.7% (inactive).
Still for that read-out and setting: next, `CO/N=C/C=C\C(=O)N/C=C/C[C@H]1/C=C/[C@H](O)/C=C\C=C\c2cccc(O)c2C(=O)O1`: -45.7% (active) and -73.7% (active); `CC12CCC(CC1)C(C)(C)O2`: 97.4% (inactive).
`Clc1nc(Oc2ccccc2)nc(-c2cn(-c3ccccc3)c3ccccc23)n1`: the growth is 10.7% (inactive).
On the same count and under the same terms, to `Cc1ccc2nc3c(nc2c1)-c1cccc2cccc-3c12` belongs 82.6% (inactive); to `Nc1cc(-c2cccc(OC(F)(F)F)c2)nc2ccc(N3CCCC3)cc12`, 2.06% (active) and 12.6% (inactive) and 20.4% (inactive); to `Nc1nc2ncc(CNc3ccc(C(=O)N[C@@H](CCc4nn[nH]n4)C(=O)O)cc3)nc2c(=O)[nH]1`, 99.5% (inactive) and 98.7% (inactive).
On the same count and under the same terms, to `Cc1cc(O)c2c(c1)C(=O)c1cc(O)cc(O)c1C2=O` belongs 84.6% (inactive) and 86.5% (inactive); to `c1ccc2c(CC3=NCCN3)cccc2c1`, 91.9% (inactive) and 99.4% (inactive).

Staying with this experiment, now noted: 30 µM.
Take `CC(C)(C)c1cc(NC(=O)Cc2ccc(-c3cnc4cc(-c5cnn(CCN6CCOCC6)c5)ccc4n3)cc2)no1`: the growth was 8.41% (active).

The experiment is the same for the next values; noted with them: 50 µM.
For `CC1(C)OB(c2ccc(Cn3cc(F)c(=O)[nH]c3=O)cc2)OC1(C)C`, the growth was 52.6% (inactive).

The experiment is the same for the next values; noted with them: 100 µM.
Regarding `COc1ccc(Cl)cc1C(=O)NCCc1ccc(S(=O)(=O)NC(=O)NC2CCCCC2)cc1`, the growth was 64.7% (inactive).

These data come from PubChem BioAssay (NCI).
